14-3-3 Bad PPI: disrupts binding of bovine 14-3-3 zeta to phospho-Bad peptide | P63103 | TR-FRET 14-3-3zeta/Dy647-pBad peptide displacement, 1 h | inhibition, % at 21.7 µM | 220,000 compounds, 0.71% hits | AID 781;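 active means inhibition above about 70%, limit read from the data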;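 further: 0% = full 14-3-3 plus peptide FRET controls and 100% = background without 14-3-3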
Target sequence (P63103 whole entry, looked up): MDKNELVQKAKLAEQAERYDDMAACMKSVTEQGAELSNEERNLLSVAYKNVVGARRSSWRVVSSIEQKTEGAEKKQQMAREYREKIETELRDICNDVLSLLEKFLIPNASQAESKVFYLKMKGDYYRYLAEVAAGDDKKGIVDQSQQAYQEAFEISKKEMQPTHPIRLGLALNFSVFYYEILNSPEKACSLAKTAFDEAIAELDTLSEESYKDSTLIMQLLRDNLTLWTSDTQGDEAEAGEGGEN
Arbovirus inh: blocks arbovirus infection | inhibition, % at 10 µM | arbovirus infection cell-based antiviral screen | AID 1251 | 200,000 compounds, 0.37% hits; in the data active means inhibition above about 30%
Bim-Mcl-1: human Bim-Mcl-1 interaction inhibition. Q07820. Bead-based flow cytometry, Bim peptide-Mcl-1 binding. inhibition, % at 10 µM. 190,000 compounds, 0.1% hits. AID 1009; in the data active means inhibition above about 40%;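 further: 0% = no compound tracer wells and 100% = peptide blocker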
Target sequence (Q07820 whole entry, looked up): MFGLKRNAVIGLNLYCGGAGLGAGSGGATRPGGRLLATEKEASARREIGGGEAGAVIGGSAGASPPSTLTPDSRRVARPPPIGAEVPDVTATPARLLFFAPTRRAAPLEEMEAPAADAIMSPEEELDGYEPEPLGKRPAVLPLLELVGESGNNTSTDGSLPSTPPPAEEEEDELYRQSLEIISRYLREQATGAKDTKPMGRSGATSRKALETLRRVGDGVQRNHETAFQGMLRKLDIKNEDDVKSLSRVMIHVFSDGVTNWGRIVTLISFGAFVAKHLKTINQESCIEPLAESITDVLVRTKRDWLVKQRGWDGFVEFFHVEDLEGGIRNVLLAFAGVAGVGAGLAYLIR
Mcl1 Noxa PPI: Mcl-1/Noxa interaction inhibition; Q07820; TR-FRET Mcl-1/Noxa peptide binding, 2 h; inhibition, % at 21.7 µM; 220,000 compounds, 1.5% hits;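 active means compounds that cut the protein-peptide binding signal by more than 50% relative to plate controls in a single-dose test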;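 further: His-tagged Mcl-1 with rhodamine Noxa BH3 peptide and terbium anti-His antibody; 0% = Mcl-1 plus Noxa peptide wells and 100% = peptide-only wells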
Mcl1 Bid PPI: disrupts binding of human Mcl-1 to Bid peptide | 220,000 compounds, 0.97% hits | Q07820 | inhibition, % at 21.7 µM | TR-FRET Mcl-1/Bid-Dy647 peptide binding, 1536-well;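 active means compounds that cut the binding signal by more than half at the single screening dose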;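 further: His-tagged Mcl-1 with europium anti-His antibody binding Bid BH3 peptide; 0% = Mcl-1 plus peptide wells and 100% = peptide-only wells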
The depositor's hits bear a star; [ ] = remark or other dose. Most compounds without a hit are left out; they make up all but 3% or so of the library.

`C(=N\Nc1nc(Nc2ccccc2)nc(N2CCCCC2)n1)/c1ccco1` gave 14-3-3 Bad PPI -9, Arbovirus inh -6, Bim-Mcl-1 0, Mcl1 Noxa PPI 21 and Mcl1 Bid PPI -20.
COc1cc(/C=C2\SC(=O)NC2=O)ccc1Oc1ccc([N+](=O)[O-])cc1[N+](=O)[O-] was read as 14-3-3 Bad PPI 20, Arbovirus inh 4, Bim-Mcl-1 -2, Mcl1 Noxa PPI 87* and Mcl1 Bid PPI -105.
Screening COc1cccc(CNC(=O)CSCc2cnn(-c3ccccc3)c2-n2cccc2)c1OC returned 14-3-3 Bad PPI 20, Arbovirus inh 1, Bim-Mcl-1 -1, Mcl1 Noxa PPI 0 and Mcl1 Bid PPI 72*.
CCn1cc(Br)c(C(=O)N2CCN(c3ccccc3)CC2)n1 was read as 14-3-3 Bad PPI 72*, Arbovirus inh 5, Bim-Mcl-1 3, Mcl1 Noxa PPI 16 and Mcl1 Bid PPI 0.
CCN(CC)C(=O)CN(C)S(=O)(=O)c1cccc2nsnc12 was read as 14-3-3 Bad PPI -8, Arbovirus inh 10, Bim-Mcl-1 -1, Mcl1 Noxa PPI -7 and Mcl1 Bid PPI 76*.
For Fc1ccccc1COc1ccc2ccccc2c1CNc1nn[nH]n1 the results were 14-3-3 Bad PPI -16, Arbovirus inh 31*, Bim-Mcl-1 -2, Mcl1 Noxa PPI -41 and Mcl1 Bid PPI -19.
Screening COc1ccc(CCNC(=O)COC(=O)Cc2cccc3ccccc23)cc1 returned 14-3-3 Bad PPI 9, Arbovirus inh 1, Bim-Mcl-1 -6, Mcl1 Noxa PPI 83* and Mcl1 Bid PPI -5.
`O=C(O)c1ccc(-n2cccc2/C=C2/NC(=O)N(c3cccc(Cl)c3)C2=O)cc1` gave 14-3-3 Bad PPI 80*, Arbovirus inh 10, Bim-Mcl-1 0, Mcl1 Noxa PPI 74* and Mcl1 Bid PPI -41.
For Nc1cc2c(cc1[N+](=O)[O-])OCO2 the results were 14-3-3 Bad PPI 31, Arbovirus inh -1, Bim-Mcl-1 3, Mcl1 Noxa PPI 79* and Mcl1 Bid PPI 14.
Screening C=CCNc1nc(-c2cc3ccccc3o2)cs1 returned 14-3-3 Bad PPI 12, Arbovirus inh 12, Bim-Mcl-1 0, Mcl1 Noxa PPI 19 and Mcl1 Bid PPI 55*.
`CC(=O)c1ccc(N2CCN(c3ccc(C(N)=O)cc3[N+](=O)[O-])CC2)cc1` gave 14-3-3 Bad PPI -1, Arbovirus inh 2, Bim-Mcl-1 -1, Mcl1 Noxa PPI 14 and Mcl1 Bid PPI -21.
Screening Cc1cccc(N2CCN(C(=O)C3COc4ccccc4O3)CC2)c1C (centres undefined) returned 14-3-3 Bad PPI -1, Arbovirus inh 36*, Bim-Mcl-1 1, Mcl1 Noxa PPI 20 and Mcl1 Bid PPI -3.
CN(C)N1C(N)=C(C#N)C(c2cccnc2)C2=C1CC(C)(C)CC2=O (centres undefined) was read as 14-3-3 Bad PPI -15, Arbovirus inh 10, Bim-Mcl-1 -4, Mcl1 Noxa PPI 22 and Mcl1 Bid PPI 62*.
`Cc1cc(C(=O)O)ccc1-n1c(C)cc(C=C2C(=O)c3ccccc3C2=O)c1C` gave 14-3-3 Bad PPI 3, Arbovirus inh -2, Bim-Mcl-1 0, Mcl1 Noxa PPI 30 and Mcl1 Bid PPI -40.
`O=C(/C=C/c1ccc(Cl)cc1)Nc1nccs1` gave 14-3-3 Bad PPI -14, Arbovirus inh -7, Bim-Mcl-1 1, Mcl1 Noxa PPI 1 and Mcl1 Bid PPI -13.
O=c1nc2scc(-c3ccccc3)n2c2ccccc12 was read as 14-3-3 Bad PPI -6, Arbovirus inh -4, Bim-Mcl-1 -4, Mcl1 Noxa PPI -3 and Mcl1 Bid PPI -24.
For O=C1/C(=C/c2ccc(O)c(O)c2)SC(=S)N1Nc1ccccc1 the results were 14-3-3 Bad PPI 8, Arbovirus inh -19, Bim-Mcl-1 5, Mcl1 Noxa PPI 60* and Mcl1 Bid PPI -27.
Cc1cccc(-n2cc(-c3ccc([N+](=O)[O-])cc3)[nH]c2=S)c1 was read as 14-3-3 Bad PPI 15, Arbovirus inh -8, Bim-Mcl-1 -6, Mcl1 Noxa PPI 52* and Mcl1 Bid PPI 34.
`COc1ccc(S(=O)(=O)N2CCN(C(=O)NC3CCCCC3)CC2)cc1OC` gave 14-3-3 Bad PPI 9, Arbovirus inh -3, Bim-Mcl-1 -4, Mcl1 Noxa PPI 56* and Mcl1 Bid PPI -61.
C=CCNC(=O)COC(=O)c1ccc(Sc2nncn2C)c([N+](=O)[O-])c1 was read as 14-3-3 Bad PPI -8, Arbovirus inh 21, Bim-Mcl-1 0, Mcl1 Noxa PPI 1 and Mcl1 Bid PPI -12.
For O=C1/C(=C/C=C/c2ccco2)SC(=S)N1NS(=O)(=O)c1ccccc1 the results were 14-3-3 Bad PPI 89*, Mcl1 Noxa PPI 111* and Mcl1 Bid PPI 74*.
Screening CCN(CC(=O)Nc1ccc2c(c1)OCCO2)S(=O)(=O)c1cccs1 returned 14-3-3 Bad PPI -4, Arbovirus inh 1, Bim-Mcl-1 -3, Mcl1 Noxa PPI 4 and Mcl1 Bid PPI 64*.
CCN(CC)C(=O)N1CCN(C)CC1 was read as 14-3-3 Bad PPI -1, Arbovirus inh 4, Bim-Mcl-1 -1, Mcl1 Noxa PPI -34 and Mcl1 Bid PPI 59*.
C#CCn1c(=O)cc(C)c2ccccc21 was read as 14-3-3 Bad PPI 8, Arbovirus inh 0, Bim-Mcl-1 -1, Mcl1 Noxa PPI 6 and Mcl1 Bid PPI 3.
For O=C1CCCC(O)=C1N=Nc1ccc2c(c1)OCO2 the results were 14-3-3 Bad PPI -5, Arbovirus inh -23, Bim-Mcl-1 -4, Mcl1 Noxa PPI 17 and Mcl1 Bid PPI -24.
Screening Cc1ccccc1N1C(=O)C2ON(c3ccccc3)C(c3ccco3)C2C1=O (centres undefined) returned 14-3-3 Bad PPI -7, Mcl1 Noxa PPI -2 and Mcl1 Bid PPI -2.
For CCN1C(=O)/C(=C/C=C2\C=CN(CC)c3ccccc32)SC1=S the results were 14-3-3 Bad PPI -10, Arbovirus inh 8, Bim-Mcl-1 6, Mcl1 Noxa PPI 64* and Mcl1 Bid PPI 49.
For O=C1CC(C(=O)Nc2ccccc2)S/C(=N\NC(=O)c2ccccc2Cl)N1 (centres undefined) the results were 14-3-3 Bad PPI -6, Arbovirus inh 4, Bim-Mcl-1 0, Mcl1 Noxa PPI -5 and Mcl1 Bid PPI -14.
For CCCN1CCc2c(sc(NC(=S)NC(=O)c3ccccc3)c2C#N)C1 the results were 14-3-3 Bad PPI 90*, Arbovirus inh -4, Bim-Mcl-1 -5, Mcl1 Noxa PPI 38 and Mcl1 Bid PPI -13.
For C#CCn1c(=NC(=O)c2ccc(S(=O)(=O)N3CCc4ccccc4C3)cc2)sc2cc(S(N)(=O)=O)ccc21 the results were 14-3-3 Bad PPI 59, Arbovirus inh -31, Bim-Mcl-1 -3, Mcl1 Noxa PPI -51 and Mcl1 Bid PPI 22.
Screening CCOC(=O)N1CCN(c2c(-c3ccc(C)cc3)c(=O)c2=O)CC1 returned 14-3-3 Bad PPI 14, Arbovirus inh 2, Bim-Mcl-1 -1, Mcl1 Noxa PPI -32 and Mcl1 Bid PPI 2.
`Cc1oc(-c2ccccc2)cc1C(=O)Nc1ccc(N(C)C)cc1` gave 14-3-3 Bad PPI 3, Arbovirus inh -9, Bim-Mcl-1 0, Mcl1 Noxa PPI 73* and Mcl1 Bid PPI 6.
For CCN(CC)c1ccc(/C=N/N2CCN(Cc3ccccc3)CC2)cc1 the results were 14-3-3 Bad PPI 5, Arbovirus inh 9, Bim-Mcl-1 -3, Mcl1 Noxa PPI 75* and Mcl1 Bid PPI -8.
CC1(C(=O)OCC(=O)c2c[nH]c3ccccc23)CC1(Cl)Cl (centres undefined) was read as 14-3-3 Bad PPI 11, Arbovirus inh -12, Bim-Mcl-1 -3, Mcl1 Noxa PPI 22 and Mcl1 Bid PPI 5.

Bioassay records: PubChem BioAssay, several laboratories
